From the supplement of paper PMC6411743 come the findings set out here.

Common to all, as to assay: NP40-soluble protein abundance relative to vehicle (solubility fold change) (ratio); higher = more soluble protein in presence of AMP-PNP
In one assay the target is T1, GALNS (UniProt P34059).
T1 sequence (whole entry): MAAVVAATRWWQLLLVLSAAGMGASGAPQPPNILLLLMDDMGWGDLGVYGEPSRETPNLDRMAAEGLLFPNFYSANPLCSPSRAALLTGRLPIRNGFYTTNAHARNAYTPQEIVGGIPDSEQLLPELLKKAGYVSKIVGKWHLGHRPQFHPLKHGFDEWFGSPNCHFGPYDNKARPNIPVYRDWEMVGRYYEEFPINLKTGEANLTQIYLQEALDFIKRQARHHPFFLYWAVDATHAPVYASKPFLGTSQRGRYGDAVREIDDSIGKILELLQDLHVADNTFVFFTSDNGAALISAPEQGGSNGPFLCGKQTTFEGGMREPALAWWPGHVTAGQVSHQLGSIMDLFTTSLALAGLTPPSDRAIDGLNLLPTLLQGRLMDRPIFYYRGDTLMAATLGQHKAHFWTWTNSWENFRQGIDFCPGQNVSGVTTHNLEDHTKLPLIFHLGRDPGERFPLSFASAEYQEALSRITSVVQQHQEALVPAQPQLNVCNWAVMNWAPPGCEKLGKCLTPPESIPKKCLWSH
In a few lines: (§1)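 Jurkat crude lysate prepared with a Dounce homogeniser was treated at eight concentrations spanning 0.1 to 10 mM, 10 min at room temperature then 3 min at 37 °C. Solubilisation with 0.8% NP40 and benzonase and ultracentrifugation preceded TMT labelling of the supernatant for LC-MS/MS. Fold change against the detergent-processed vehicle was determined per replicate from vsn-normalised intensities, across three independent experiments.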

The next assay addresses T2, MFN2 (UniProt O95140).
T2 sequence (whole entry): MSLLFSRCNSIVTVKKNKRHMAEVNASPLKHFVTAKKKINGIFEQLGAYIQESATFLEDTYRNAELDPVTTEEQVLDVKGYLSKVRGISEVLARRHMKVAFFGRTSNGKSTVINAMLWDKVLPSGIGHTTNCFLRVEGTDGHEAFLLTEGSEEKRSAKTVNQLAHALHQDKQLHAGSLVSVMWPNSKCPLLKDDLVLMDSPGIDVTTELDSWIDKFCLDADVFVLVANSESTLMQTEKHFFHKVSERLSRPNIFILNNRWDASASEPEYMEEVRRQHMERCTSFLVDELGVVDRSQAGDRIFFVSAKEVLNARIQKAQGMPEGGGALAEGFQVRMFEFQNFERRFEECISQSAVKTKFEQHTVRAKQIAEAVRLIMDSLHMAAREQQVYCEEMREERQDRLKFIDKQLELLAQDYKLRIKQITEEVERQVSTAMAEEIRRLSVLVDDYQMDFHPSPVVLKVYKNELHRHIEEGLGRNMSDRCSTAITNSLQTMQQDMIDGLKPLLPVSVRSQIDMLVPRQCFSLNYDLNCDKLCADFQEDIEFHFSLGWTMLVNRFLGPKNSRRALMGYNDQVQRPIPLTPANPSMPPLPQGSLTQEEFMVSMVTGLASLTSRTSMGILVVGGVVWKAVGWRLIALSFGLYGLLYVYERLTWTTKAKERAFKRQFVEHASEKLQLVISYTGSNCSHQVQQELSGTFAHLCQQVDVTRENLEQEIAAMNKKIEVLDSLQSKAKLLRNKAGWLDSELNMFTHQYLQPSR
In a few lines:
as §1

The next assay concerns the target T3, PPM1F (UniProt P49593).
T3 sequence (whole entry): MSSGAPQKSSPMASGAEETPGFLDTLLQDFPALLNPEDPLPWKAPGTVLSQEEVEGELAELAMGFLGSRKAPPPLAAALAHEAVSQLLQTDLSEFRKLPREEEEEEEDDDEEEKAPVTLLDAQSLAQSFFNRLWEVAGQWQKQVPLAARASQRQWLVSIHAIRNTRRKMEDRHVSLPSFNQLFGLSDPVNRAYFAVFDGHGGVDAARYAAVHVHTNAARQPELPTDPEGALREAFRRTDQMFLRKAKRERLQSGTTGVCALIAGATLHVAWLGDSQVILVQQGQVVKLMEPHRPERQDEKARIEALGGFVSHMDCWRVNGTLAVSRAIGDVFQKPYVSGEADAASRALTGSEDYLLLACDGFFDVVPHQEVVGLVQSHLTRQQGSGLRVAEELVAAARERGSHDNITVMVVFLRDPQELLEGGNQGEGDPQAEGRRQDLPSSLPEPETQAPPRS
In a few lines:
as §1

± gives the standard deviation of the averaged measurements. About 6,200 targets were measured; listed, in parts, are those with the largest changes and a random draw of the rest.

`Nc1ncnc2c1ncn2[C@@H]1O[C@H](COP(=O)(O)OP(=O)(O)NP(=O)(O)O)[C@@H](O)[C@H]1O` [adenylyl imidodiphosphate]: the NP40-soluble protein abundance with GALNS (concentration: 1mM) is 0.986 ± 0.018; with GALNS (concentration: 2mM), 0.972 ± 0.011; with GALNS (concentration: 4mM) it was 0.957 ± 0.04; with GALNS (concentration: 6mM), 0.963 ± 0.019; with GALNS (concentration: 8mM) it was 0.933 ± 0.034; in the assay with GALNS (concentration: 10mM), 0.975 ± 0.027. Besides, the NP40-soluble protein abundance in the assay with MFN2 (concentration: 1mM) was 1.01 ± 0.064; in the assay with MFN2 (concentration: 2mM), 0.956 ± 0.032; in the assay with MFN2 (concentration: 4mM) it was 1.01 ± 0.074; with MFN2 (concentration: 6mM), 0.965 ± 0.037; with MFN2 (concentration: 8mM) it was 0.986 ± 0.049; in the assay with MFN2 (concentration: 10mM), 0.989 ± 0.024. For the same compound, the NP40-soluble protein abundance in the assay with PPM1F (concentration: 1mM) turned out to be 1.028 ± 0.0057; with PPM1F (concentration: 2mM) it was 1.019 ± 0.0062; in the assay with PPM1F (concentration: 4mM) it was 1.03 ± 0.011; in the assay with PPM1F (concentration: 6mM) it was 1.014 ± 0.0081; with PPM1F (concentration: 8mM), 1.02 ± 0.013; with PPM1F (concentration: 10mM), 1.04 ± 0.018.
